{
  "source": "ChEMBL document CHEMBL3433997",
  "about": "“St. Jude Leishmania screening dataset” (2016)",
  "data": [
    {"biological_target": "Solute carrier family 2, facilitated glucose transporter member 1 (Homo sapiens) (UniProt P11166)", "sequence (P11166 whole entry)": "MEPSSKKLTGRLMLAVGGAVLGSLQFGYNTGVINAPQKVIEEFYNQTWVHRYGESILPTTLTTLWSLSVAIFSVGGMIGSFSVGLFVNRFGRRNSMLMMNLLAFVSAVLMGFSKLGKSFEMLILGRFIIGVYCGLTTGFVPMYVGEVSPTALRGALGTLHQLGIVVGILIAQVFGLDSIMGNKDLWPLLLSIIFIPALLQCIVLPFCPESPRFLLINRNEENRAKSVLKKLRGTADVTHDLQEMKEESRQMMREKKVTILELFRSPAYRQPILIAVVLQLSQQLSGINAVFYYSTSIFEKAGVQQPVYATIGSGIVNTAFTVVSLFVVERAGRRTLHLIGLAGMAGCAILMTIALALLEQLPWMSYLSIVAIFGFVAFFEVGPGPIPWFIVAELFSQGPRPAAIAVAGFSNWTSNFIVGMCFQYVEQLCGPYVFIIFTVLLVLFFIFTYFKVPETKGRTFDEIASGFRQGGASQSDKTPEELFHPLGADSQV", "experiment": "ST_JUDE_LEISH: Cytotoxicity at 2uM final concentration against transgenic Leishmania Mexicana promastigotes LmGLUT1 that are glucose transport deficient and complemented with the human glucose transporter GLUT1. Activity is measured by DNA content using SYBR green in vitro", "type": "functional", "units": {"inhibition": "%"}, "values": [
      {"smiles": "CN1CCN(CCCN(Cc2csc(-c3ccc(CNCc4ccccc4)cc3)n2)S(=O)(=O)c2cccc3cccnc23)CC1", "inhibition": 0.74},
      {"smiles": "CCOc1ccc2c(=NN=Cc3ccc(F)cc3)cc(C)[nH]c2c1", "inhibition": 4.44},
      {"smiles": "O=C(c1cc(-c2cccs2)n[nH]1)N1CCN(S(=O)(=O)c2ccc(Br)cc2)CC1", "inhibition": 0.07},
      {"smiles": "Cc1cc2ncc(C(N)=O)c(Nc3ccc(N4CCOCC4)cc3)c2cc1S(C)(=O)=O", "inhibition": 1.97},
      {"smiles": "O=C(/C=C/c1ccc(Cl)c(Cl)c1)NCCCCCN1CCC(CCNC(=O)C2(c3ccc(Cl)cc3)CC2)CC1", "inhibition": 16.5},
      {"smiles": "Cc1cc(C(=O)Nc2ccc(C)c(-c3nc(N(C(=O)c4ccc(F)c(C)c4)C4CCNCC4)nc4c3ccc(=O)n4-c3c(F)cccc3F)c2)ccc1F", "inhibition": 1.66},
      {"smiles": "CN(C)c1nc2cc(-n3cnc4cc(-c5ccc(Cl)cc5)sc4c3=O)ccc2n1CCCN1CCCCC1", "inhibition": 9.33},
      {"smiles": "CN(C)CCCOc1cccc(CCNCc2cccc(Oc3ccc(Cl)cc3)c2)c1", "inhibition": 2.64},
      {"smiles": "COc1ccc2nccc([C@@H](O)CNCCCN(C)CCOc3cc(F)cc(F)c3)c2c1", "inhibition": 6.85},
      {"smiles": "CCCc1cc(Cc2cnc(N)nc2N)cc(CC)c1O", "inhibition": 1.7},
      {"smiles": "Cc1cccc2nc(-c3cccc(-c4ccc(NC(=O)c5cccnc5)cc4)c3)[nH]c12", "inhibition": 3.18},
      {"smiles": "Cn1c(=O)c(-c2c(Cl)cccc2Cl)cc2cnc(Nc3ccc(N4CCOCC4)cc3)nc21", "inhibition": 34.6},
      {"smiles": "COc1ccc2nccc([C@H](O)CN3CCC(NCc4cc(C)c5c(c4)OCCO5)CC3)c2n1", "inhibition": 5.84},
      {"smiles": "CN(CCCN(C)c1cc(NC(=O)c2ccc(F)cc2)ccn1)Cc1cccc(O)c1", "inhibition": -1.12},
      {"smiles": "CCOc1c(CNCCCNc2nc3ccccc3[nH]2)cc(I)cc1OC", "inhibition": 1.59},
      {"smiles": "CC(C)c1ccc(CN2CCCCC(NC(=O)c3cc(-c4cccc(F)c4)cs3)C2)cc1", "note": "(centres undefined)", "inhibition": -2.71},
      {"smiles": "O=C(Nc1cccc(-c2nn3ncccc3c2-c2ccnc(Nc3ccc(N4CCOCC4)cc3)n2)c1)c1c(F)cccc1F", "inhibition": 10.7},
      {"smiles": "c1cncc(CNc2ncc(-c3ccsc3)c(-c3nccs3)n2)c1", "inhibition": 5.96},
      {"smiles": "COc1cc(NC(=O)Nc2ccc([N+](=O)[O-])cc2OC)c(OC)cc1Cl", "inhibition": 16.6},
      {"smiles": "COc1cccc(OC(C)(C)c2nc(N[C@@H](C)c3ccccc3)c3cn[nH]c3n2)c1", "inhibition": 1.92},
      {"smiles": "Cc1cccc(Nc2nccc(NCC(O)c3ccc(C(F)(F)F)cc3)n2)c1", "note": "(centres undefined)", "inhibition": 10.6},
      {"smiles": "N#Cc1ccc2c(c1)CCN(CCC1CCC(NC(=O)c3cc4cccc([N+](=O)[O-])c4[nH]3)CC1)C2", "note": "(centres undefined)", "inhibition": 10.1},
      {"smiles": "Nc1nc(N)c2c(Cl)c(N3CCOCC3)ccc2n1", "inhibition": 36.1},
      {"smiles": "CN1CCN(c2ccnc3ccc(NC(=O)N(C)c4ccc(Cl)c(Cl)c4)cc23)CC1", "inhibition": -0.11}
    ]}
  ]
}
